DT40 TDP1 no CPT: qHTS for Inhibitors of human tyrosyl-DNA phosphodiesterase 1 (TDP1): qHTS in cells in absence of CPT | DT40 Tdp1-/- hTDP1 cells, no CPT, ATP luminescence, 48 h | Potency, µM (doses to about 46.2 µM), most hits filed as inhibitors | 420,000 compounds, 15% hits | AID 686978, 2013; note: nearly all actives have a fitted effect of over 55% in size
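Chicken DT40 Tdp1-/- cells stably complemented with human TDP1 were seeded at 400 cells/well with DMSO in place of 20 nM camptothecin. After compound pinning, cells grew at least 48 hr at 37 °C; viability read by CellTiter-Glo luminescence.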
IL1B secr inh: blocks inflammasome-driven IL-1 beta release | THP-1 LPS/ATP IL-1B secretion, AlphaLISA, 16 h; hits give low values | activity change, % at 57.5 µM | 360,000 compounds, 4.7% hits; in the data active = activity change below about -50%; inconclusive = mostly about -30% to -49%
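THP-1 cells pretreated 1 hr with compounds (up to 57.5 uM final), then stimulated with LPS (250 ng/mL final) plus ATP (1.25 mM final); secreted IL-1B measured by AlphaLISA after 16 hr, decreased signal indicating inhibition.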
HT1080 IDH1KD tx: HT-1080 IDH1 knockdown cell toxicity (counter line); HT-1080 IDH1 knockdown viability, ATP luminescence, 48 h; Potency, µM (titrated, usually from 46.1 µM), hits mostly cytotoxic; 360,000 compounds, 2% hits; AID 686971
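IDH1KD HT-1080 cells, 750/well, RPMI + 5% FBS; compound pinned after 2 h settling; 48 h, 37 °C; CellTiter-Glo luminescence; % activity normalised to DMSO and no-cell wells; curves fitted, classed by r2 and efficacy.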
HT1080NT lethal: kills 2HG-producing HT-1080-NT fibrosarcoma cells; HT-1080-NT fibrosarcoma viability, CellTiter-Glo ATP luminescence, 48 h; Potency, µM (top dose mostly 46.1 µM), usual class: cytotoxic; 360,000 compounds, 1.6% hits;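 note: NT is the 2HG producing partner of a matched IDH1 knockdown line; nearly all actives have a fitted effect of over 55% in size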
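Viability of the 2HG-overproducing fibrosarcoma line after 48 hours of compound exposure at 37 degrees C was determined by luminescence with CellTiter-Glo, and concentration-effect curves were then fitted and categorized.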
TDP1 cell CPT: DT40-hTDP1 cell growth loss with CPT | chicken DT40 Tdp1-/-;hTDP1 cells + 20 nM CPT, ATP luminescence, 48 h | Potency, µM (top dose mostly 46.2 µM), hits mostly inhibitors | 420,000 compounds, 12% hits | AID 686979; note: nearly all actives have a fitted effect of over 55% in size
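Cell growth measured by CellTiter-Glo luminescence after a minimum 48 h, 37 C compound exposure with 20 nM CPT in Tdp1-knockout DT40 cells stably expressing hTDP1, seeded 400/well; qHTS titration format.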
A number is an active result; i = inactive; ? = inconclusive; nt = not tested or not shown; ! = not confirmed by another sample. Rows were chosen to be rich in hits. Some 19% of all compounds tested hit in one or more screens of this group. Unless noted, calls come from the whole dose curve; as a rule, active = well fitted curve in the direction sought with a large enough effect; inconclusive = small, poorly fitted or top-dose-only effect, or another doubt; inactive = no such curve, though single readings can be large; an effect the other way counts as inactive or inconclusive.

SMILES	DT40 TDP1 no CPT	IL1B secr inh	HT1080 IDH1KD tx	HT1080NT lethal	TDP1 cell CPT
CCN(CC)C(=O)C1=C(C)N(Cc2ccc(C(C)(C)C)cc2)C(=O)C(CC(=O)NCC2CCCCC2)C1 (stereo unspecified)	18.4µM	-81.6	?	?	13µM
Cc1ccc(NC(=O)CCNC(=O)c2ccc([N+](=O)[O-])cc2)cc1C	i	i	i	i	i
CCCN(CC(=O)Nc1ccc(Cl)cc1Cl)C(=O)/C=C/c1cccc([N+](=O)[O-])c1	29µM	?	i	i	?
COc1ccccc1CNC(=O)c1ccccc1OCc1ccc(F)cc1	?	i	i	i	?
O=C(COC(=O)c1ccco1)NC1CCCCC1	i	i	i	i	i
COc1ccc(C(=O)c2[nH]c(N)c(C(=O)NCCc3c[nH]c4ccccc34)c2-c2ccc(Cl)cc2)cc1	?	?	?	?	18.4µM
CN(CCC#N)c1ccc(/C=C/c2ccnc3ccccc23)cc1	2µM	nt	nt	nt	0.794µM
Cc1ccc(NC(=O)CCn2c(=O)oc3ccccc32)c(C)c1	i	i	i	i	i
O=C(NCC(c1ccc(Cl)cc1)N1CCCCC1)c1ccc(F)cc1 (stereo unspecified)	13µM	nt	nt	nt	13µM
Cc1ccc(S(=O)(=O)N2CCN(c3ncnc4scc(-c5ccccc5)c34)CC2)cc1	23µM	i	i	i	?
Cn1c(SCC(=O)Nc2ccc(N3CCOCC3)cc2)nnc1-c1ccccc1F	i	i	i	i	i
CCN1CCN(Cc2ccc(NC(=O)c3ccc(C)c(/C=C/c4cnc(Nc5cc(N6CCNCC6)nc(C)n5)cn4)c3)cc2C(F)(F)F)CC1	14.6µM	-99.8	18.4µM!	?	3.26µM
Cc1ccc2cc(CN(Cc3ccccc3)Cc3nnnn3C3CCCC3)c(=O)[nH]c2c1	12.6µM	-63.4	?	?	18.4µM
CCSc1cnc(-c2ccccc2)n1CC	?	i	i	i	i
CCOC(=O)CN1N=C(/C=C/c2ccc(C(C)C)cc2)CCC1=O	?	-56	i	i	?
O=C(CCNc1ccc(Cc2ccncc2)cc1)c1ccc([N+](=O)[O-])cc1	?	i	?	?	23µM
OCC[C@H]1C[C@@H](O)[C@H](O)[C@]2(CCCO2)O1	i	i	i	i	i
CCN(CC)CCn1c2ccccc2c2cnc(N=CN(C)C)c(C#N)c21	16.4µM	nt	?	?	16.4µM
COc1ccc(C(=O)N2CCc3c([nH]c4ccccc34)C2C(F)(F)F)cc1 (stereo unspecified)	?	i	i	i	?
OCc1nc2ccccc2n1CCCc1ccccc1	?	i	i	i	16µM
CC(=O)c1c(C(C)=O)c(C)n(C(c2ccccc2)c2ccccc2)c1C	21µM	i	i	i	?
CCCCCn1cc2c(c1-c1ccc(Cl)cc1)c(=O)n(C)c(=O)n2C	16.4µM	nt	nt	nt	16.4µM
CCCc1c(C(=O)OCC)nnc2c(-c3ccccc3)c(C)nn12	i	nt	nt	nt	?
OCCCn1c(C2CCCN2c2nc(-c3ccc(F)cc3)cs2)nc2cc(Cl)c(N3CCCCC3)cc21 (stereo unspecified)	21µM	i	i	i	?
CC1CC(C)CN(S(=O)(=O)c2ccc(C(=O)N3CCCC3)cc2)C1 (stereo unspecified)	?	i	i	i	i
SMILES	DT40 TDP1 no CPT	IL1B secr inh	HT1080 IDH1KD tx	HT1080NT lethal	TDP1 cell CPT
O=c1c2cnn(-c3ccccc3)c2ncn1CCc1ccccc1	?	i	i	i	i
COc1ccc(C2c3cc(OC)c(OC)cc3CCN2S(C)(=O)=O)cc1OC (stereo unspecified)	20.6µM	i	i	i	16.4µM
CCOc1ccc(/C=C/C(=O)c2c(O)cc(C)oc2=O)cc1	?	?	i	i	?
CC(=O)NCC(=O)N1CCCC(C(=O)c2ccc(Oc3ccccc3)cc2)C1 (stereo unspecified)	?	i	i	i	9.2µM
CCNC(=S)NNC(=O)Nc1ccccc1	i	i	i	i	i
COc1ccc([C@@H]2CC=C(C(=O)O)[C@H](c3ccc(Cl)cc3)N2S(=O)(=O)c2ccc(Cl)cc2)cc1	i	i	i	i	?
CCOc1cc2[nH]c(=O)n(CCC(=O)N3CCN(c4ccccc4)CC3)c(=O)c2cc1OCC	i	nt	nt	nt	i
Cc1ccc(NC(=S)c2nc3ccccc3[nH]2)cc1	10.3µM	i	i	i	13µM
CCCCCOc1ccccc1CN1C(=O)C(=O)c2cc(C)ccc21	5.2µM	nt	nt	nt	13µM
Cc1cc(C)c2c(n1)nn1c(C)c(CCC(=O)NCc3ccco3)c(C)nc21	i	i	i	i	i
Cc1nc(Nc2ccc(O)cc2)c2c3c(sc2n1)CCCC3	?	i	i	?	?
COc1cccc(CC2(CO)CCCN(C(=O)c3cc[n+]([O-])cc3)C2)c1 (stereo unspecified)	i	i	i	i	i
COc1ccc([C@H]2CC(=O)C[C@@H](CCn3nnc4ccccc43)O2)cc1	i	i	i	i	i
CCN1CCN(c2nc3c(c(=O)[nH]c(=O)n3C)n2CCCc2ccccc2)CC1	i	i	i	i	i
CCOc1ccccc1NC(=O)CN(c1ccc(C)cc1)S(=O)(=O)c1c(C)n[nH]c1C	?	-95	?	?	?
O=C(Cn1c(=O)n(Cc2ccc3c(c2)OCO3)c(=O)c2oc3ccccc3c21)Nc1ccc(F)cc1	i	nt	nt	nt	i
CCOc1ccccc1NC(=O)COc1coc(CN2CCCc3ccccc32)cc1=O	?	i	i	i	?
CCOC(=O)c1cc2c(=O)n3ccccc3nc2n(CC(C)C)c1=NC(=O)C(C)(C)Oc1ccc(Cl)cc1	?	nt	nt	nt	i
CN1CCN(c2ccc([N+](=O)[O-])cc2NC(=O)c2ccccc2)CC1	i	i	i	i	i
Cc1nc2sccn2c(=O)c1S(=O)(=O)Nc1ccc(N2CCOCC2)c(Cl)c1	29.1µM	i	i	i	18.4µM
O=c1[nH]c(-c2ccccc2)c(-c2ccccc2)o1	i	i	i	i	i
COc1ccc(F)cc1C(=O)C1CCCN(Cc2cn(C)c3ccccc23)C1 (stereo unspecified)	13µM	-77.9	?	?	14.6µM
CCOC(=O)c1c(-c2ccccc2)csc1NC(=O)c1ccc(S(=O)(=O)N2CCOCC2)cc1	10µM	i	i	i	5.8µM
Nc1nc(=S)c2[nH]cnc2[nH]1	1.84µM	i	1.3µM	2.31µM	2.59µM
COc1ccc2[nH]c(S(=O)Cc3ncc(C)c(OC)c3C)nc2c1 (stereo unspecified)	16.4µM	i	i	i	?

From PubChem BioAssay
